Here are results for 33 compounds from PubChem BioAssay AID2156 (Johns Hopkins Ion Channel Center, 2009).

In all, about 310,000 compounds went through this assay and about 3,400 (1.1%) were called active. Many of the other results were omitted from the sample, so actives are more common in it than they were. Unmarked numbers belong to inactive results.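 The calls were made as follows: active = fluorescence ratio B-score at most minus 3 library SDs, with starting brightness B-score within 2 library SDs (cut at about -5.5 in these data); inactive = the rest, inconclusive results apart.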

Sequence of Potassium voltage-gated channel subfamily KQT member 2 (Rattus norvegicus) (O88943 whole entry, looked up): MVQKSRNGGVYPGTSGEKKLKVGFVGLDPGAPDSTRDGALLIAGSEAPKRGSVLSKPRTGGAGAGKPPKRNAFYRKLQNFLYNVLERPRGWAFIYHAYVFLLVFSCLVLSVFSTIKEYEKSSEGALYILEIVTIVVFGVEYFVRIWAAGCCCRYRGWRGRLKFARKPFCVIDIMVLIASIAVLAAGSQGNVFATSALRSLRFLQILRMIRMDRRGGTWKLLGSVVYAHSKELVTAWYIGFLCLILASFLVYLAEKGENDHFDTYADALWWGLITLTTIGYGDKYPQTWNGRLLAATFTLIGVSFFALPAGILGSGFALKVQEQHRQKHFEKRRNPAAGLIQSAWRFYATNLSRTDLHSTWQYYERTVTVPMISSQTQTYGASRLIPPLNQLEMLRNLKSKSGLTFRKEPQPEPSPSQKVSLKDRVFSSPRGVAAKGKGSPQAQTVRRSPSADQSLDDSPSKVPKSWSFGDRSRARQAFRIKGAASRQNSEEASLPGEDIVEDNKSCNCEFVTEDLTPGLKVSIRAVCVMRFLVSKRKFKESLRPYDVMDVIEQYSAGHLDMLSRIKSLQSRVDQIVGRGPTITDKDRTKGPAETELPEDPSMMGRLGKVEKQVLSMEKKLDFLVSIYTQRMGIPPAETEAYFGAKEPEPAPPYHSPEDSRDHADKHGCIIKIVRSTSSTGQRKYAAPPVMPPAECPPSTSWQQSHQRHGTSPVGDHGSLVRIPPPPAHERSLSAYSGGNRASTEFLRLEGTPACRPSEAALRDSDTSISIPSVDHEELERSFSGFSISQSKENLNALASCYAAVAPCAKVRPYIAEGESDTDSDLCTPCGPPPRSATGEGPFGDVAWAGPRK

The experiment addresses Potassium voltage-gated channel subfamily KQT member 2 (Rattus norvegicus) (UniProt O88943). The experiment is described as follows: KCNQ2 channel blockers in CHO-K1 cells – cell-based, FluxOR thallium flux, B-score, primary screen (AID 2156). The conditions noted are these: 20 min, at 10 µM; stronger effect = lower value.
Consider `CC(=O)N(C1=C(Cl)C(=O)c2ccccc2C1=O)c1ccc(C(=O)O)cc1`, for which the B-score was -10.4 (active).
As to `Cn1c(-c2ccc(F)cc2)cnc1SCC(=O)NNC(=O)Cc1ccccc1`, the B-score entry was “inactive”.
The value for `CCOC(=O)C1=C(C)Nc2sc(C(=O)c3ccc(Br)cc3)c(N)c2C1c1ccc(C(=O)OC)cc1` (stereo not drawn) was -6.56 (active); that for `O=C(CSC1=NS(=O)(=O)c2cc(F)ccc2N1)Nc1ccccc1F` was “inactive”.
The figure for `CN(CC(=O)Nc1cccc(F)c1)C(=O)C1=COCCO1` is -0.61.
The value for `Nc1ccccc1SCc1cc([N+](=O)[O-])cc2c1OCOC2` was -0.29.
For `O=C(Nc1ccccc1-c1ccccc1)c1ccccc1[N+](=O)[O-]`, the B-score is -3.5.
The figure for `CCOc1ccc(NS(=O)(=O)c2ccc(C(=O)NCC(c3ccccc3OC)N3CCCC3)cc2)cc1` (stereo not drawn) is -1.58.
The figure for `CN(CC(=O)Nc1ccccc1Cl)C(=O)c1ccccc1SCC(=O)N1CCCC1` is -0.59; for `CC(C)OCCCNc1ncnc2c1[nH]c1ccc(F)cc12` it is -0.41.
Take `COc1ccc(Cl)cc1NC(=O)c1cccc(N2C(=O)C3CC=CCC3C2=O)c1` (stereo not drawn): the B-score is -0.4.
The figure for `CCCn1nc(C(=O)NNC(=O)CSCC(=O)Nc2cc(C)on2)c2ccccc2c1=O` is -2.13; for `COc1cc(C(=O)NCC(=O)N2CC=C(c3ccccc3)CC2)cc(OC)c1OC` it is “inactive”.
The figure for `O=C1c2oc3ccccc3c(=O)c2C(c2cccc(O)c2)N1c1ccccn1` (stereo not drawn) is -0.06; for `Cc1ccccc1OCc1nnc(SCC(=O)N2c3ccccc3Sc3ccc(Cl)cc32)o1` it is -7.73 (active).
The value for `COc1ccc(-c2csc3ncnc(N4CCN(S(=O)(=O)c5cccc(F)c5)CC4)c23)cc1` was -2.13; that for `CSc1ccccc1NC(=O)C(C)N1C(=O)c2ccccc2S1(=O)=O` (stereo not drawn) was “inactive”; that for `CCOC(=O)c1cnc2nc(SCc3ccccc3Cl)[nH]n2c1=O` was -0.81.
Turning to `O=C(c1ccccc1)c1ccc(C(=O)N2CCN(c3ccccc3)CC2)cc1`, the B-score was -0.65.
Consider `CCOc1ncccc1C(=O)NNC(=O)c1cccc(S(=O)(=O)Nc2ccccc2OC)c1`, for which the B-score result is “inactive”.
The value for `CCCCCCOc1ccc(OC(=O)c2cccnc2)cc1` was “inactive”.
For the compound `CC1CCN(c2ccc(-c3ccc(NC(=O)c4ccco4)cc3)nn2)CC1`, the B-score entry was “inactive”.
The value for `Cc1cc(C)c(-c2csc(NC(=O)CCCc3nc4ccccc4c(=O)[nH]3)n2)c(C)c1` was “inactive”.
As for `CCc1ccc(OCC(=O)NCC(c2ccc(Cl)cc2)N2CCCCC2)cc1` (stereo not drawn), the B-score is -5.91 (active).
For `Cn1ccsc1=NC(=O)c1cc(S(=O)(=O)N2CCOCC2)ccc1Cl`, the B-score is -2.45.
The value for `COc1ccccc1C(=O)NC(=O)COC(=O)C1CC1` was “inactive”.
With `Cc1ccc(NC(=O)NC(=O)N(C2CCCCC2)S(=O)(=O)c2ccccc2)cc1`, the B-score was -1.57.
Turning to `CC(C)N(C(=O)CSc1nc(COc2ccccc2)nc2ccccc12)C(C)C`, the B-score was -7.53 (active).
The entry for `COc1ccc(OC)c(C(=O)c2ccc(Cl)cc2)c1` is “inactive”.
As to `Cc1ccccc1OCC(=O)NCC(=O)OCC(=O)c1ccc2ccccc2c1`, the B-score is -5.95 (active).
The entry for `Cc1cccc(C(C)C)c1NC(=O)COC(=O)C1CC(=O)N(Cc2ccccc2)C1` (stereo not drawn) is “inactive”.
The figure for `CN(Cc1ccccc1)C(=O)CCc1ccccc1` is -0.03.
The value for `CCOc1cc(N2CCOCC2)c(OCC)cc1NC(=O)COc1cccc2cccnc12` was -3.14.
